# Assay results from PubChem BioAssay (Tox21).
# “And” between values parts separate entries of the source, which are not always exact repeats. Equal values may be shown once. Results filed as inconclusive are left out. Some compounds were tested as several samples or in several runs, with calls that do not always agree. The source made the active and inactive calls. The call rests on the fitted dose curve.
# Assay: p53 small molecule agonists, cell-based qHTS assay with human liver microsomes (AID 1963577);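 further: p53 response element beta-lactamase reporter cells with liver microsomes plus NADPH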
# Conditions: HCT-116 p53RE-bla with human liver microsomes, ratio, 16 h; series mostly up to 66 µM; activation: at the top concentration
# Procedure, shortened: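 Steps: plate p53RE-bla cells, incubate 5 h at 37 C; add compound in DMSO; add microsomes (0.5 mg/mL final) and NADPH (0.5 mg/mL final); incubate 16 h at 37 C; add LiveBLAzer, 2 h RT; read fluorescence.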
# On the % scale 0 is the no-effect control and ±100 the full control effect.
row,SMILES,activation
1,CCCCCBr,0.715% (inactive)
2,CC(C)(O)C(=O)Nc1ccc([N+](=O)[O-])c(C(F)(F)F)c1,-5.19% (inactive)
3,CCCCNC(=O)n1c(NC(=O)OC)nc2ccccc21,-14.6% (inactive)
4,CCC(Cl)[N+](=O)[O-] (stereo not drawn),0.186% (inactive)
5,OC(Cc1ccccc1Cl)(Cn1cncn1)C1(Cl)CC1 (stereo not drawn),-2.67% (inactive)

# Assay: p53 small molecule agonists, cell-based qHTS assay with rat liver microsomes (AID 1963578)
# Conditions: HCT-116 p53RE-bla, beta-lactamase ratio, 16 h; series mostly up to 66 µM; activation: at the top concentration
# Procedure, shortened: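 Metabolic activation is supplied by rat liver microsomes with NADPH (each 0.5 mg/mL final). p53RE-bla cells incubate with compound 16 h at 37 C; reporter activity is measured by LiveBLAzer fluorescence.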
SMILES,activation,Potency
C=CC=O,-0.618% (inactive),
CCC(C)(C#N)N=NC(C)(C#N)CC (stereo not drawn),2.51% (inactive),
c1nc[nH]n1,,inactive
CCOP(=O)(OCC)OP(=O)(OCC)OCC,0.181% (inactive),
Nc1cccnc1,,inactive
CC(C)Nc1nc(Cl)nc(NC(C)C)n1,,inactive
CC(C)OS(C)(=O)=O,-0.771% (inactive),
CCCCOC(=O)c1ccccc1C(=O)O,1.52% (inactive),
CC(=O)[O][Hg][c]1ccccc1,,inactive
CCCCCCCCCl,,inactive
C#CCOS(=O)OC1CCCCC1Oc1ccc(C(C)(C)C)cc1 (stereo not drawn),,inactive
ClCC(Br)CBr (stereo not drawn),-0.409% (inactive),
CCCCCON=O,-0.349% (inactive),
FC(F)(F)c1ccc(Cl)cc1,,inactive
CON(C)C(=O)Nc1ccc(Cl)cc1,-0.819% (inactive),
Cc1ccc(N)cc1,,inactive
CCCCCBr,-1.75% (inactive),
CC(=O)CCC(C)=O,0.465% (inactive),
CC(C)(O)C(=O)Nc1ccc([N+](=O)[O-])c(C(F)(F)F)c1,,inactive
CCCCNC(=O)n1c(NC(=O)OC)nc2ccccc21,,inactive
CCC(Cl)[N+](=O)[O-] (stereo not drawn),0.873% (inactive),
OC(Cc1ccccc1Cl)(Cn1cncn1)C1(Cl)CC1 (stereo not drawn),0.624% (inactive),

# Assay: p53 small molecule agonists, cell-based qHTS assay with human liver microsomes: qHTS cell viability counter screen (AID 1963579); further: nearly all actives have a fitted effect of over 45% in size; further: potency means the concentration at half of the fitted maximal effect
# Conditions: p53RE-bla HCT-116 viability, ATP luminescence, 16 h, HLM; series mostly up to 66 µM; activity change, negative = cytotoxicity: at the top concentration
# Procedure, shortened: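 After the 460/530 nm beta-lactamase read, CellTiter-Glo was added to the same wells and luminescence measured after 30 min at room temperature, giving viability of p53RE-bla cells treated 16 h with compounds plus microsomes and NADPH.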
SMILES,"activity change, negative = cytotoxicity",Potency
C=CC=O,1.57% (inactive),
CCC(C)(C#N)N=NC(C)(C#N)CC (stereo not drawn),5.81% (inactive),
c1nc[nH]n1,,inactive
CCOP(=O)(OCC)OP(=O)(OCC)OCC,-13.2% (inactive),
Clc1ccccc1Cl,,inactive
CCN(CC)C(=S)S,,29.1 µM (active) and inactive
CC(C)Nc1nc(Cl)nc(NC(C)C)n1,,inactive
Nc1ccc(-c2ccc(N)c(N)c2)cc1N,,inactive
CC(C)OS(C)(=O)=O,3.92% (inactive),
CCCCCCCCCl,-8.76% (inactive),
C#CCOS(=O)OC1CCCCC1Oc1ccc(C(C)(C)C)cc1 (stereo not drawn),28.7% (inactive),
O=S(=O)(O)OOS(=O)(=O)O,,inactive
ClCC(Br)CBr (stereo not drawn),3.14% (inactive),
CC(C)C#N,,inactive
CCOC(=O)CC(SP(=O)(OC)OC)C(=O)OCC (stereo not drawn),,inactive
CCCCCON=O,-16.8% (inactive),

SMILES,"activity change, negative = cytotoxicity",Potency
FC(F)(F)c1ccc(Cl)cc1,,inactive
CON(C)C(=O)Nc1ccc(Cl)cc1,1.97% (inactive),
COP(=S)(OC)Oc1ccc([N+](=O)[O-])cc1,,inactive
CCCCCCCCC(=O)NCc1ccc(O)c(OC)c1,,inactive
COc1c(C(C)(C)C)cc([N+](=O)[O-])c(C)c1[N+](=O)[O-],-16.2% (inactive),
CCc1cnc(C2=NC(C)(C(C)C)C(=O)N2)c(C(=O)O)c1 (stereo not drawn),,inactive
CCCCCBr,-4.88% (inactive),
COP(=S)(OC)Oc1ccc(Sc2ccc(OP(=S)(OC)OC)cc2)cc1,,inactive
CC(=O)CCC(C)=O,7.65% (inactive),
CCOP(=O)(O)OCC (tested in a mixture with another compound),,inactive and 36.1 µM (active)
O=[N+]([O-])c1ccc(Cl)c(Cl)c1,,inactive
CC(C)(O)C(=O)Nc1ccc([N+](=O)[O-])c(C(F)(F)F)c1,-3.46% [at 30.3 µM] (inactive),
CCCCNC(=O)n1c(NC(=O)OC)nc2ccccc21,,inactive
CCCCCCCCCCCC(=O)O,,inactive
OC(Cc1ccccc1Cl)(Cn1cncn1)C1(Cl)CC1 (stereo not drawn),-0.829% (inactive),
